# The panel holds about 83,000 compounds, 20% with a hit somewhere; the sample as a whole holds those more often.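 Plates (96-well) were seeded with cells, treated with compound at one concentration, and incubated for 48 hours before percent growth was determined.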 Active and inactive are the calls of the source. How the source made its calls: active means growth percent below 10; inactive means the rest.
# System: ACHN renal
# Experiment: NCI-60 one-dose screen, 48 h (100 = growth as untreated, 0 = no growth, -100 = all killed)
# Details: 10 µM unless noted
row,SMILES,growth
1,CC(C)=CCC[C@](C)(O)[C@H]1CC[C@]2(C)[C@@H]1CC[C@@H]1[C@@]3(C)CC[C@H](N)C(C)(C)[C@@H]3CC[C@]12C,91.7% (inactive)
2,Cc1cc2nc(C(Cl)Cl)nc(-c3ccc(S(=O)(=O)N(C)C)cc3)n2n1,25.2% (inactive)
3,CCCCCCNC(=O)Oc1ccc(/C(=C(/C)c2ccc(OC)cc2)c2ccc(OCCN3CCCCCC3)cc2)cc1,47.7% (inactive)
4,Cc1nc(/N=C(N)/N=C(\N)c2cccc(Br)c2)sc1C,49.9% (inactive)
5,O=c1nc(Nc2ccc([N+](=O)[O-])cc2O)sc2ccccc12,43.5% (inactive)
6,C#CCOc1ccc(-c2csc(NC(=O)C=C)n2)cc1NS(=O)(=O)c1cccc2c(N(C)C)cccc12,9.85% (active)
7,COc1ccc(C2CC(c3cccc(OCCCCOc4cccc(C5=NOC(c6ccc(OC)cc6)C5)c4)c3)=NO2)cc1 (stereo not given),104% (inactive)
8,Cc1ccc(OCc2occc2C(=O)N2CCOCC2)cc1,111% (inactive)
9,O=S(=O)(NCCCNc1nccc(-c2[nH]c(-c3ccccc3)nc2-c2ccc(F)c(O)c2)n1)c1cccc2ccccc12,59.6% (inactive)
10,CCc1cc(OC(=O)N2CCC(N3CCCCC3)CC2)ccc1Nc1cc(-c2ccc(-n3cccn3)cc2)[nH]n1,42.9% (inactive)
11,O=C(COc1ccc(/C=C2\C(=O)Nc3ccc(F)cc32)cc1)Nc1ccccc1,93.7% (inactive)
12,CC1=C(C)C(=O)C(Nc2cccc(C(=O)OC(C)(C)C)c2)=CC1=O,86.4% (inactive)
13,Cn1cc(-c2nnc(N)nc2-c2c[nH]c3ccc(F)cc23)c2cc(Br)ccc21,40.6% (inactive)
14,Cn1c(SCC(=O)c2ccc(F)cc2)nc2ccccc2c1=O,96.4% (inactive)
15,CN1CCN(c2ccc(Nc3nc(NCCCNS(=O)(=O)c4cccc5ccccc45)c4sccc4n3)cc2)CC1,-23.8% (active)
16,CCCCCC[n+]1ccc(SCC(=O)n2ccc3ccccc32)c2ccccc21,87.2% (inactive)
17,COc1ccc(-c2cc(-c3ccc(N(C)C)cc3)n3c(n2)nc2ccccc23)cc1,63.7% (inactive)
18,CC(=O)N(O)CCCCCNC(=O)CCC(=O)N(O)CCCCCNC(=O)CCC(=O)N(O)CCCCCN(CCCCCCCCCC[P+](c1ccccc1)(c1ccccc1)c1ccccc1)CCCCCCCCCC[P+](c1ccccc1)(c1ccccc1)c1ccccc1,29.7% (inactive)
19,CC1=C(C)C(=O)C(Nc2ccc3c(c2)OCCO3)=C(Br)C1=O,101% (inactive)
20,COc1ccc2c(c1)C=CC1(O2)Oc2ccc(OC)cc2C=C1C (stereo not given),38% (inactive)

row,SMILES,growth
1,C/C(=C(\c1ccc(O)cc1)c1ccc(OCCN2CCCCCC2)cc1)c1ccc(Cl)cc1,-88.2% (active)
2,Brc1cccc(-c2cc(-c3ccc4c(c3)OC=CO4)[nH]n2)c1,43.7% (inactive)
3,COc1ccc(C(C)=C(c2ccc(OCCN(C)C)cc2)c2ccc(OCCN(C)C)cc2)cc1,-46% (active)
4,NS(=O)(=O)c1ccc(Nc2nc(N/N=C/c3ccc4c(c3)OCO4)nc(Nc3ccccc3)n2)cc1,57.8% (inactive)
5,COc1ccc(C2c3[nH]c4ccc(Cl)cc4c3CCN2c2oc(CO)nc2C#N)cc1 (stereo not given),45.3% (inactive)
6,CCc1cc2c(cc1Cl)nc1c(=O)[nH]c(=O)nc-1n2CCOCC(C)C,60% (inactive)
7,COc1ccc(-c2c3c(cn2Cc2cccc(OC)c2)-c2oncc2CCC3)cc1,102% (inactive)
8,COc1ccc(/C(=N\NC(N)=S)c2ccc(Cl)cc2)cc1OC,42.3% (inactive)
9,O=C(CSc1nnc(-c2ccc(Cl)cc2)n1-c1ccccc1)Nc1ccccc1Cl,21.7% (inactive)
10,COc1ccc(-c2c(C(N)=O)c(N)n(Cc3nc4ccccc4[nH]3)c(=O)c2C#N)c(OC)c1,96.2% (inactive)
11,COc1ccc(-c2cnc(NC(=O)CCCCCCNC(=O)C(O)(O)C(F)(F)F)s2)cc1,-29.5% (active)
12,C#C[C@]1(O)CC[C@H]2[C@@H]3CC=C4c5sc(Nc6cc(C)cc(C)c6)nc5CC[C@]4(C)[C@H]3CC[C@@]21C,34.3% (inactive)
13,COC(=O)CNC(=O)c1cccc(-c2cc(=O)c3c(OC)c(OC)c(OC)cc3o2)c1,98.9% (inactive)
14,CCC1=Cc2c(OC)cccc2OC12C=Cc1c(OC)cccc1O2 (stereo not given),35.9% (inactive)
15,Cc1ccc2c(n1)C(=O)C(Cl)=C(Nc1ccc(C#N)cc1)C2=O,-58.5% (active)
16,Cn1ncc2c(C(=O)c3ccc(F)cc3)nc(C(C)(C)C)nc21,99.1% (inactive)
17,CN1c2ccccc2Sc2cc(/C=N/Nc3ccnc4cc(Cl)ccc34)ccc21,109% (inactive)
18,COCCOc1ccc2ncc(C#Cc3cncc(C(=O)Nc4ccc(CN5CCN(C)CC5)c(C(F)(F)F)c4)c3)n2n1,4.87% (active)
19,O=C(CCCCCCNC(=O)C(O)(O)C(F)(F)F)Nc1ncc(-c2ccccc2)s1,-53.1% (active)
20,CCCCN1C(=O)/C(=c2\sc3n(c2=O)C2C(NN=3)N(CC)C(=O)N2CC)c2cc(C)ccc21 (stereo not given),95.1% (inactive)

# — PubChem BioAssay (NCI)
